# Measured values taken from PubChem BioAssay (NCI).
# Compounds without any hit were thinned out: in the full panel of roughly 79,000, 15% have a hit. A number with no mark means an inactive call. The source made the active and inactive calls. Cut-off read from the data, not from the text of the source: active = growth inhibition above about 70%; inactive = the rest.
# Experiments:
# [1] = NCI Yeast Anticancer Drug Screen. Data for the rad50 strain (AID 155);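 note: 0% = growth of vehicle-only cultures of the same strain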; settings: S. cerevisiae rad50 strain growth inhibition, active compounds read high
# In short: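 Inhibition values express reduced yeast growth in compound-treated cultures relative to vehicle-treated controls.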
# [2] = NCI Yeast Anticancer Drug Screen. Data for the mec2-1 strain (AID 157); settings: S. cerevisiae mec2-1 strain, active compounds read high
# In short: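 Cells of the genetically defined mec2-1 yeast strain are incubated with test compound. Inhibition of growth is calculated against vehicle-treated controls.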
# [3] = NCI Yeast Anticancer Drug Screen. Data for the sgs1 mgt1 strain (AID 161);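 note: 0% = growth of cultures given vehicle only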; settings: S. cerevisiae sgs1 mgt1 strain, active compounds read high
# In short: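 Test agents were incubated with a DNA-repair-mutant yeast strain. Growth was then read and compared against vehicle-treated controls.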
# [4] = NCI Yeast Anticancer Drug Screen. Data for the cln2 rad14 strain (AID 165);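 note: 0% = growth equal to vehicle treated cultures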; settings: S. cerevisiae cln2 rad14 strain, active compounds read high
# In short: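 The screen exposed genetically defined yeast (cln2 rad14) to test compounds and scored growth inhibition relative to vehicle-treated controls.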
# [5] = NCI Yeast Anticancer Drug Screen. Data for the bub3 strain (AID 167); settings: S. cerevisiae bub3 mutant strain, active compounds read high
# In short: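 Steps: expose the mutant yeast strain to compound; grow alongside vehicle-treated cultures; measure growth; express inhibition against the vehicle cultures.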
# [6] = NCI Yeast Anticancer Drug Screen. Data for the mlh1 rad18 strain (AID 175); settings: S. cerevisiae mlh1 rad18 strain growth inhibition, active compounds read high
# In short: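 Compound-treated yeast growth, normalised to vehicle controls. Strain bears defined DNA repair mutations.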
# [7] = at 5.0 µM (retest, dose inferred, filed as 0.5)
# [8] = at 50.0 µM (retest, dose inferred, filed as 5.0)
Structure (SMILES),"growth inhibition [1, 7]","growth inhibition [1, 8]",growth inhibition ([1]; at 50.0 µM),"growth inhibition [2, 7] [%]","growth inhibition [2, 8]",growth inhibition ([2]; at 50.0 µM),"growth inhibition [3, 7]","growth inhibition [3, 8]",growth inhibition ([3]; at 50.0 µM),"growth inhibition [4, 7]","growth inhibition [4, 8]",growth inhibition ([4]; at 50.0 µM),"growth inhibition [5, 7]","growth inhibition [5, 8]",growth inhibition ([5]; at 50.0 µM),"growth inhibition [6, 7]","growth inhibition [6, 8]",growth inhibition ([6]; at 50.0 µM)
O=C(O)CC/C(=N\Nc1ccccc1)C(=O)O,3%,96% (active),97.2% (active),-2,90% (active),98% (active),-8%,84% (active),97.4% (active),6%,98% (active),97% (active),1%,93% (active),97.3% (active),5%,93% (active),97% (active)
C=CCOc1ccccc1C(OCC)OCC,8%,74% (active),46.5%,7,35%,23.3%,8%,76% (active),52.6%,11%,32%,7.75%,7%,81% (active),30.2%,0%,87% (active),43.8%
CCCCCCCCCCCCCCC(O)C[N+](C)(CCO)CCO (stereo not given),29%,98% (active),86.6% (active),22,99% (active),87.7% (active),32%,99% (active),88.8% (active),10%,98% (active),88.3% (active),28%,99% (active),86% (active),32%,98% (active),88.9% (active)
CN(C)C(=O)/C=C/c1c[nH]c(=O)[nH]c1=O,-146%,-149%,-5.65%,-47,-49%,-2.3%,-63%,-68%,1.05%,-58%,-64%,19.1%,-73%,-78%,-3.35%,-149%,-119%,2.75%
O=C(Nc1ccccc1Cl)c1cccnc1,-146%,-174%,6.55%,-48,-56%,14.8%,-56%,-70%,9.25%,-48%,-63%,51.6%,-63%,-81%,-7.4%,-112%,-123%,4.45%
O=C(OC1CC2CC1C1CC=CC21)c1ccccc1 (stereo not given),-3%,-3%,-5.55%,-6,2%,10.9%,-8%,1%,-3.8%,-5%,-24%,-4.4%,46%,68%,21.9%,-5%,-3%,-3.95%
CC(=O)Oc1cc(OC(C)=O)c2cc(Br)ccc2c1OC(C)=O,-5%,63%,87.5% (active),3,47%,72.8% (active),-19%,67%,62.8%,0%,37%,70.2% (active),0%,65%,94.1% (active),5%,69%,90.7% (active)
CC(CN(C)C)C(=O)c1cn(C)c2ccccc12 (stereo not given),1%,3%,9%,5,2%,16.8%,-2%,3%,30.3%,3%,4%,12.6%,-2%,-4%,-9.05%,-2%,1%,70.2% (active)
O=C(O)C(S(=O)(=O)O)S(=O)(=O)O,99% (active),99% (active),99.2% (active),54,99% (active),99.4% (active),100% (active),99% (active),99.1% (active),100% (active),99% (active),99.3% (active),99% (active),99% (active),98.4% (active),99% (active),99% (active),99.3% (active)
Cn1c(=S)c2[nH]c(SC3CCCCC3)nc2n(C)c1=O,46%,68%,94.8% (active),42,61%,99.5% (active),41%,-20%,99.2% (active),27%,34%,52.5%,52%,63%,98.2% (active),23%,62%,98.8% (active)
